Rows were chosen to be rich in hits. Some 15% of all compounds tested hit in one or more screens of this group.
SARS PLpro yeast: qHTS of Yeast-based Assay for SARS-CoV PLP; S. cerevisiae expressing SARS-CoV PLpro, growth rescue; 330,000 tested, 0.19% active; AID 485353, 2010; Potency, µM (highest dose often 32.9 µM), inactives show at the highest dose activity, positive = growth rescue, most hits filed as activators; calls by dose curve; also: potency is read from the fitted curve at half-maximal effect; 0% is about no effect; nearly all actives have a fitted effect of over 55% in size
Pf growth 48h: Primary qHTS for delayed death inhibitors of the malarial parasite plastid, 48 hour incubation; P. falciparum luciferase growth in erythrocytes, 48 h; Potency, µM (doses to about 28.7 µM), inactives show at the top dose activity change, negative = inhibition, usual class: inhibitors; 310,000 tested, 5.9% active; AID 504832, 2011; also: potency is read from the fitted curve at half-maximal effect; % is scaled to controls: 0 for no effect and ±100 for the full control effect
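Compounds are pin-transferred into medium, infected erythrocytes (2% hematocrit, 0.1% parasitemia final) are added, and plates sit one parasite generation at 37 C in 5% CO2. Detection reagent is then added and luminescence measured.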
Pf growth 96h: Primary qHTS for delayed death inhibitors of the malarial parasite plastid, 96 hour incubation; 320,000 tested, 6.9% active; Potency, µM (top dose mostly 28.7 µM), for the others: at the top dose activity change, negative = inhibition, most hits filed as inhibitors; AID 504834, 2011; P. falciparum luciferase reporter growth, 96 h; also: potency is read from the fitted curve at half-maximal effect; % is scaled to controls: 0 for no effect and ±100 for the full control effect
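Plates of compound plus infected erythrocytes (2% hematocrit, 0.05% parasitemia final) incubate 96 hours, 37 C, 5% CO2. Detection reagent added; reduced luminescence from the parasites' luciferase reporter flags inhibition.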
Sm TGR block: qHTS Assay for the Inhibitors of Schistosoma Mansoni Peroxiredoxins. purified TGR, DTNB reduction, TNB absorbance 405 nm. Schistosoma mansoni thioredoxin glutathione reductase (TGR), Q962Y6. 360,000 tested, 3% active. Potency, µM (series often up to 114 µM), for the others: at the highest dose activity change, negative = inhibition, hits mostly inhibitors; also: potency is read from the fitted curve at half-maximal effect; % is scaled to controls: 0 for no effect and ±100 for the full control effect; nearly all actives have a fitted effect of over 60% in size
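TGR 20 nM + NADPH 100 uM (dispensed conc.), cpd preinc 15 min RT; start with NADPH (500 uM addition) then DTNB (15 mM addition). Kinetic TNB absorbance, 405 nm filter. Four-parameter Hill fit across titration.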
HCMV antiviral: qHTS Assay for inhibitors of the human cytomegalovirus (HCMV); HFF cells, HCMV-luciferase reporter, 72 h; hits give low values; activity change, negative = inhibition, % at 57.5 µM; 410,000 tested, 4.5% active; AID 1259415, 2018; in the data active = activity change below about -60%; inconclusive = no clear call, values can overlap the other calls; inactive = above about -39%; also: % is scaled to controls: 0 for no effect and ±100 for the full control effect
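Luciferase read-out from HCMV-luciferase-infected HFFs (MOI 1 PFU/cell) 72 h post infection at 37C; compounds added after 16 h cell attachment; activity normalized between buffer-only basal and Salinomycin (10uM) inhibitor controls.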
HCV inhibitor: qHTS Assay for Inhibitors of Hepatitis C Virus (HCV); AID 651820, 2012; Huh7.5.1 HCVcc-Cre infection, luciferase reporter, 44 h; Potency, µM (top dose mostly 41.8 µM), without a hit: at the top dose activity change, negative = inhibition, hits mostly inhibitors; 340,000 tested, 3.4% active; also: potency is read from the fitted curve at half-maximal effect; % is scaled to controls: 0 for no effect and ±100 for the full control effect
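Infectious HCV cell culture screen: compound-treated cells (1,000/well, pre-plated 4 h) are infected with HCVcc-Cre at roughly 0.5 moi and grown 44 h. Infection is quantified by luciferase signal after 15 min substrate incubation at room temperature.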
Numbers without * were called inactive; i = inactive; ? = inconclusive; / = no result shown; [ ] = another dose, or the depositor's remark. Unless noted, calls follow the shape of the dose curve; as a rule, active = well fitted curve in the direction sought with a large enough effect; inconclusive = small, poorly fitted or top-dose-only effect, or another doubt; inactive = no such curve, though single readings can be large; an effect the other way counts as inactive or inconclusive.

SMILES	SARS PLpro yeast	Pf growth 48h	Pf growth 96h	Sm TGR block	HCMV antiviral	HCV inhibitor
Cc1cccc(NC(=O)C(C)Sc2nc3ccccc3c(=O)n2CCCN2CCOCC2)c1 (configuration not stated)	-1%	13µM*	8.3µM*	-4%	?	?
Nc1nc(N)c(C=Nc2ccc(Br)cc2)c(Nc2ccc(Br)cc2)n1	-7%	0.59µM*	0.33µM*	-9%	-37	?
Cc1ccc(S(=O)(=O)CCC(=O)N2CCN(c3nc4c(C)c(Cl)ccc4s3)CC2)cc1	/	/	/	0%	-1	/
O=C(CC1C(=O)NCCN1Cc1cccc(Oc2ccccc2)c1)NCCc1cnccn1 (configuration not stated)	0%	-1%	?	0%	-13	20%
FC(F)(F)c1cc(-c2cccs2)nc(-n2cc(Cl)cn2)n1	2%	/	?	-14%	-3	10µM*
CN(C)C=NC(=O)c1cc(C(=O)c2ccc(Cl)cc2Cl)c[nH]1	1%	27%	4%	8%	-39	-24%
CCc1cc(=O)oc2cc(OCC(=O)NCCCN3CCCC3=O)c(Cl)cc12	1%	?	12µM*	-10%	-22	-17%
COc1cccc(N2CCN(Cc3nc4ccccc4c(=O)[nH]3)CC2)c1	0%	-5%	/	0%	53	6%
CC(C)C1C(C#N)=C(N)Oc2n[nH]c(-c3ccccc3)c21 (configuration not stated)	6%	-21%	-15%	-1%	1	-3%
CCCCC(=O)Nc1cccc(NC(=O)c2ccc(Br)cc2)c1	-2%	15%	130%	2%	-23	?
Cc1cccc2sc(NC(=O)C3CCN(C(=O)c4ccco4)CC3)nc12	-3%	-20%	15µM*	-8%	20	11µM*
Cc1ccc(OCC(=O)Nc2cccc(C(=O)OCc3cc(=O)n4nc(C)sc4n3)c2)cc1	/	/	/	3%	4	/
CC(=O)O[C@H]1C(=O)[C@]2(C)[C@H]([C@H](OC(=O)c3ccccc3)[C@]3(O)C[C@H](OC(=O)[C@H](O)[C@@H](NC(=O)c4ccccc4)c4ccccc4)C(C)=C1C3(C)C)[C@]1(OC(C)=O)CO[C@@H]1C[C@@H]2O	/	/	/	/	-12	6.3µM*
O=C(CN(C(=O)CSc1nnc(COc2ccccc2)o1)c1ccc(F)cc1)NC1CCCCC1	-1%	12µM*	?	-2%	-15	?
Cc1ccc(-c2c(C)sc3nc(CN4CCN(CC(=O)NC5CC5)CC4)[nH]c(=O)c23)cc1	-4%	10µM*	?	-25%	2	-1%
CNS(=O)(=O)c1cccc(C(=O)OCc2cc(=O)oc3c(C)c(O)ccc23)c1	-8%	?	?	-9%	-1	?
CCN(CC)S(=O)(=O)c1nnc(NC(=O)COc2ccccc2F)s1	/	/	/	-4%	34	/
COc1ccc(C(=O)NCC(=O)N=Nc2c(O)n(Cc3ccccc3)c3ccccc23)cc1OC	2%	0%	-22%	0%	?	?
Cc1nn2c(=O)cc(COC(=O)c3ccc(NC(=O)CCc4ccccc4)cc3)nc2s1	/	/	/	-2%	56	/
COc1cc2c(cc1OC)-c1c(OC)c(OC)cc3c1[C@H](C2)N(C)CC3	1%	?	3.7µM*	-9%	-32	-26%
Cc1cc(C)cc(C(=O)N(Cc2nc(-c3ccc(Cl)cc3)no2)C(C)C)c1	/	/	/	2%	-7	/
Nc1ccccc1C(=O)NCCCN1CCOCC1	-1%	/	24%	1%	-105*	-9%
Cc1ccc(S(=O)(=O)Nc2ccc(O)c(S(=O)(=O)c3ccc(C)cc3)c2)cc1	1%	2%	27%	-17%	-3	3%
O=C(Nc1cccc(-c2cccc(F)c2)c1)C1CCN(C2CCOCC2)CC1	-3%	?	7.4µM*	0%	0	13µM*
Cc1cc[n+](-c2ccccc2)c2ccccc12	-7%	12µM*	1.7µM*	?	-40	?
SMILES	SARS PLpro yeast	Pf growth 48h	Pf growth 96h	Sm TGR block	HCMV antiviral	HCV inhibitor
CN(Cc1nccn1C)C(=O)CC1C(=O)NCCN1Cc1ccc(F)cc1Cl (configuration not stated)	?	27%	0%	-36%	?	/
O=C(O)C1=C(CSc2nnnn2CS(=O)(=O)O)CS[C@@H]2[C@H](NC(=O)[C@H](O)c3ccccc3)C(=O)N12	/	-9%	4%	/	/	/
CCN(CC(=O)Nc1c(F)cccc1F)C(=O)c1ccc(OCc2c(C)noc2C)cc1	-2%	?	?	-21%	30	-3%
COc1cc(OC)c(OC)cc1/C=C/c1ccnc2ccccc12	/	/	/	/	?	-4%
CN1C(=O)[C@H]2[C@@H](c3ccccc3)N[C@]3(CCCN(Cc4ccc(F)cc4)C3=O)[C@H]2C1=O	/	/	/	/	5	/
O=C(NCC(c1ccc(F)cc1)N1CCOCC1)c1ccc([N+](=O)[O-])o1 (configuration not stated)	2%	/	/	/	-87*	?
OCCNc1nc(Nc2ccc(O)cc2)nc2ccccc12	1%	1.7µM*	5.2µM*	-12%	-11	-19%
COc1ccc(-c2cc(C)no2)cc1S(=O)(=O)Nc1cccc(C)c1	1%	?	?	1%	16	10µM*
C[C@H](CO)N1C[C@H](C)[C@@H](CN(C)C(=O)Nc2ccc(F)cc2)Oc2ncc(-c3ccc(F)cc3)cc2C1=O	/	/	/	/	-11	/
COc1ccc(-c2nc(CS(=O)CC(=O)NC3CCCC3)c(C)o2)cc1 (configuration not stated)	-5%	12%	-5%	?	2	4%
CCCCN1C(=O)C(C(=O)OCC)CC2=C1CCCC2=O (configuration not stated)	/	/	/	/	-3	-20%[8.37 µM]
COc1ccccc1CN1CCNC(=O)C1CC(=O)NCCC1=CCCCC1 (configuration not stated)	1%	?	?	?	-25	-2%
CC(=O)C1=C(C)Nc2ncnn2C1c1ccccc1OCc1ccccc1 (configuration not stated)	4%	8.3µM*	28%	?	13	?
O=C(c1n[nH]c2ccccc12)N1CCN(S(=O)(=O)c2ccc(Cl)cc2)CC1	3%	2.1µM*	?	9%	-11	-4%
Cc1ccc(NC(=O)CSc2nc3sc(C)cc3c(=O)n2C)cc1	-1%	?	9.3µM*	-7%	?	-23%
COc1cc(OC)cc(C(=O)Nc2ccc(N3CCN(C(=O)c4cccs4)CC3)cc2)c1	27%	?	8%	-10%	-16	?
CCC1=Nc2cc(C(=O)NCCCOC)ccc2Sc2ccccc21	-1%	/	-41%	0%	-76*	?

Compound activity from PubChem BioAssay.
